From PubChem BioAssay
KB-V1 cytotox = qHTS assay for MDR1-selective chemotherapeutics: Primary screen using the drug-selected MDR subline cells KB-V1; Potency, µM (doses to about 46.1 µM), most hits filed as cytotoxic; KB-V1 MDR cells viability, CellTiter-Glo, 72 h; 400,000 compounds, 3.4% hits; AID 1347076, 2019; further: potency means the concentration at half of the fitted maximal effect; on the % scale 0 is the no-effect control and ±100 the full control effect; nearly all actives have a fitted effect of over 60% in size
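KB-V1 MDR subline cells in DMEM (phenol-red free, 10% FBS) exposed to compounds in qHTS concentration series for 72 h at 37 degrees C. Viability read by CellTiter-Glo luminescence; concentration-effect curves fitted after normalization and correction.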
MCF10A rereplic = A quantitative high throughput screen for small molecules that induce DNA re-replication in MCF 10a normal breast cells; MCF 10A DNA re-replication, Hoechst nuclear intensity, 48 h; Potency, µM (series often up to 46.1 µM), without a hit: at the highest dose activity, positive = re-replication, usual class: activators; 350,000 compounds, 2.9% hits; AID 624296, 2012; further: potency means the concentration at half of the fitted maximal effect; % of control where 0% means no effect; nearly all actives have a fitted effect of over 50% in size
D3 ag = qHTS of D3 Dopamine Receptor Agonist: qHTS | D3R DiscoveRx beta-arrestin cells, luminescence, 90 min | max activation, % | 410,000 compounds, 0.58% hits | AID 652048, 2013; in the data active means max activation above about 30%; further: 0% is about no effect
Target sequence (P35462 whole entry, looked up): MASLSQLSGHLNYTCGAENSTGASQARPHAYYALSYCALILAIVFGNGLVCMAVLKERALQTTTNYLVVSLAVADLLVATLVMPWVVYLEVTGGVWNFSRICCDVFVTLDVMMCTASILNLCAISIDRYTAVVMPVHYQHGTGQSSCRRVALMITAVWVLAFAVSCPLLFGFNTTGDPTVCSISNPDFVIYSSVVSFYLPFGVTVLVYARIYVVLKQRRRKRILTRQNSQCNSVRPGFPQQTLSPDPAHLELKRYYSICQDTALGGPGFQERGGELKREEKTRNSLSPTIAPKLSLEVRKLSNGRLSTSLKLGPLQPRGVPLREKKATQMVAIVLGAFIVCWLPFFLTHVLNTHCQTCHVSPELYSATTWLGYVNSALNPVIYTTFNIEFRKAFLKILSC
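Cells at 1500/well, incubated overnight, then treated with pinned compounds (dopamine as control) for 90 min at 37 degrees C. DiscoveRx reagent added for 30 - 60 minutes at room temperature; luminescence read.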
KB-3-1 tox = qHTS assay for MDR1-selective chemotherapeutics: Primary screen using the parental adenocarcinoma cell KB-3-1; AID 1347075, 2019; 400,000 compounds, 1.4% hits; KB-3-1 viability, CellTiter-Glo ATP luminescence, 72 h; Potency, µM (top dose mostly 46.1 µM), actives largely listed as cytotoxic; further: potency means the concentration at half of the fitted maximal effect; on the % scale 0 is the no-effect control and ±100 the full control effect; nearly all actives have a fitted effect of over 60% in size
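Cells are dispensed, compounds pinned in, plates held at 37 °C for 72 h, then CellTiter-Glo is added and luminescence read after 10 minutes. Cell line: parental KB-3-1 in phenol-red-free DMEM, 10% FBS.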
D3 antag = qHTS of D3 Dopamine Receptor Antagonist: qHTS | D(3) dopamine receptor (Homo sapiens), P35462 | D3R cells, DiscoveRx beta-arrestin luminescence, antagonist mode; active compounds read low | max response, negative = inhibition, % | 360,000 compounds, 2.5% hits | AID 652054, 2013; in the data active means max response below about -50%; inconclusive means no clear call, values can overlap the other calls; further: on the % scale 0 is the no-effect control and ±100 the full control effect
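Cells plated overnight at 1500 cells/well, then exposed to library compounds with dopamine controls for 90 minutes at 37 degrees C. DiscoveRx reagent added for 30–60 minutes at room temperature; luminescence read, quantitative HTS format.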
SW480 rereplic = A quantitative high throughput screen for small molecules that induce DNA re-replication in SW480 colon adenocarcinoma cells | AID 624297, 2012 | SW480 DNA re-replication, Hoechst DNA content imaging, 48 h | 340,000 compounds, 1.8% hits | Potency, µM (top dose mostly 46.1 µM), without a hit: at the top dose re-replication activation, actives largely listed as activators; further: potency means the concentration at half of the fitted maximal effect; % of control where 0% means no effect; nearly all actives have a fitted effect of over 55% in size
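Image-based read-out: total Hoechst fluorescence of nuclei (405 nm excitation, 500-530 nm emission), with hits raising the fraction of high-intensity nuclei. SW480 colon cells incubated 48 hr with compounds at 37 C.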
Active calls of the source: *. Sampled rows, rich in hits. Any-hit rate of the full collection: about 8.9%. Unless noted, the call rests on the fitted dose curve; in most records, active means well fitted curve in the direction sought with a large enough effect; inconclusive means small, poorly fitted or top-dose-only effect, or another doubt; inactive means no such curve, though single readings can be large; an effect the other way counts as inactive or inconclusive.

`O=CNc1ccc2c(c1)Cc1cccc(NC=O)c1-2` gave KB-V1 cytotox 6.5µM*, MCF10A rereplic -2%, D3 ag 4, KB-3-1 tox inconclusive, D3 antag -8 and SW480 rereplic 1%.
CCOC(=O)c1ccc2nc(NC(=O)C(C)C)sc2c1 was read as KB-V1 cytotox inactive, MCF10A rereplic -1%, D3 ag 4, KB-3-1 tox inactive, D3 antag -15 and SW480 rereplic 1%.
Screening CN(C)S(=O)(=O)c1ccc(NC(=O)c2cc(F)c(F)cc2Cl)cc1 returned KB-V1 cytotox 23µM*, MCF10A rereplic -7%, D3 ag -3, KB-3-1 tox inactive, D3 antag -8 and SW480 rereplic -6%.
`Cc1nc(N2CCCCC2)c2c(-c3cccs3)csc2n1` gave KB-V1 cytotox inactive, MCF10A rereplic 21µM*, D3 ag -9, KB-3-1 tox inactive, D3 antag 5 and SW480 rereplic 2%.
For O=C(NCCN1CCN(c2ccccc2)CC1)c1ccccc1F the results were KB-V1 cytotox inactive, MCF10A rereplic 15%, D3 ag 16, KB-3-1 tox inactive, D3 antag -56* and SW480 rereplic 2%.
Screening CCN1/C(=C/c2ccc3cc(C)ccc3[n+]2CC)Sc2ccccc21 returned KB-V1 cytotox inactive, MCF10A rereplic 14%, D3 ag 0, KB-3-1 tox 1.6µM*, D3 antag 3 and SW480 rereplic -8%.
`COC(=O)[C@H](C)NS(=O)(=O)C1CC1` gave KB-V1 cytotox inactive and KB-3-1 tox inactive.
For O=C(CN1CCCN(Cc2ccccc2Cl)S1(=O)=O)Nc1ccc2c(c1)OCCO2 the results were KB-V1 cytotox inactive, D3 ag 7 and KB-3-1 tox inactive.
For CCOC(=O)c1ccc(NC(=O)c2c(N3CCCC3=O)c3cc(OC)ccc3n2C)cc1 the results were KB-V1 cytotox inactive, D3 ag -7 and KB-3-1 tox inactive.
COc1cccc(NC(=O)N2CCC(CN3CCOCC3)CC2)c1 was read as KB-V1 cytotox inactive, D3 ag -14 and KB-3-1 tox inactive.
CC(CCc1ccccc1)NCC(O)COc1ccccc1 (centres undefined) was read as KB-V1 cytotox inactive, MCF10A rereplic 0%, D3 ag -3, KB-3-1 tox inactive, D3 antag -64* and SW480 rereplic -32%.
`CC(C)=CCC/C(C)=C/CNC(=O)C[C@H]1C[C@H](C(=O)N(C(C)C)C(C)C)[C@@]2(C)c3[nH]c4ccc(Cl)cc4c3CCN2C1=O` gave KB-V1 cytotox inactive, MCF10A rereplic -3%, D3 ag 0, KB-3-1 tox inactive, D3 antag -20 and SW480 rereplic 19%.
Screening C=CCN1[C@@H](C(C)C)COCCS1(=O)=O returned KB-V1 cytotox inactive and KB-3-1 tox inactive.
`COC(=O)c1cc(C(=O)N2CCN(c3cccc(Cl)c3)CC2)cc([N+](=O)[O-])c1` gave KB-V1 cytotox inconclusive, MCF10A rereplic inconclusive, D3 ag -2, KB-3-1 tox 1µM*, D3 antag 6 and SW480 rereplic 0.73µM*.
